# Reference: PubChem BioAssay AID1789 (The Scripps Research Institute Molecular Screening Center, 2009)
# Where “and” joins values, the source holds several entries; their conditions need not be identical. Equal values may be shown once. Screen size: about 290,000 compounds; about 2,700 (0.93%) were called active. The entries come from a sample that favours actives as a whole. Values without a mark were called inactive.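 Rule for the calls: active = inhibition above the screen-wide mean plus 3 SD, computed separately per campaign (cut at about 16% in these data); inactive = the rest.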
# Test system: Heat shock protein HSP 90 (rabbit reticulocyte lysate; luciferase refolding)
# Assay: inhibitors of HSP90 chaperone activity – cell lysate, luminescence, primary screen (AID 1789);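 note: 0% = DMSO wells and 100% = 60 µM geldanamycin wells; inhibitors lower the luminescence because luciferase stays unfolded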
# Conditions: 3 h, at 5.6 µM, active compounds read high
row,SMILES,inhibition
1,Cc1cccc(C(=O)OC(C)CN2CCCC2)c1 (stereo unspecified),0.74%
2,S=c1[nH]nc(-c2ccco2)n1/N=C/c1ccccc1,1.32%
3,CCCCCN(C(=O)CCC(=O)OCC(=O)NCc1ccc(OC)cc1)c1c(N)n(CCCC)c(=O)[nH]c1=O,-5.78%
4,COc1ccc(-c2cc(=O)oc3cc(OC(C)C(=O)Nc4ccc(CN5CCOCC5)cc4)ccc23)cc1 (stereo unspecified),-1.3%
5,Cc1cc(C)nc(N2CCC(C(=O)Nc3ccc4c(c3)OCCO4)CC2)n1,0.65%
6,CCCCOc1ccc(-c2nnc(-c3ccco3)o2)cc1,-4.76%
7,CNC(=O)CN1C(=O)NC(c2ccccc2)(c2ccccc2)C1=O,3.3%
8,Cc1cccc(NC(=O)Nc2ccc3c(c2)OCO3)n1,-5.1%
9,CCC(=O)Nc1c(S(=O)(=O)c2ccccc2)c2nc3ccccc3nc2n1Cc1ccccc1,5.13%
10,Cc1cccc(-c2c(NC(=O)c3ccco3)oc3ccc(Cl)cc3c2=O)c1,3.25%
11,C/C(=N\NC(=O)c1ccccc1F)c1ccccn1,21.6% (active)
12,COc1cc(C(=O)OCC(=O)NC(C)CCc2ccccc2)cc(OC)c1OC (stereo unspecified),0.2%
13,CC(C)CNC(=O)/C=C/C(=O)O,0.58% and -0.1%
14,COc1ccc(/C=N/Nc2nc(-c3ccc(C)cc3)c(C#N)c(=O)[nH]2)cc1,-6.02%
15,c1ccc(CN2CCC(N=C3NN=C(c4ccc5c(c4)OCCO5)CS3)CC2)cc1,13.2%
16,O=C(c1noc2c1CCCC2)N1CCc2ccccc2C1,3.28%
17,O=C(Cn1nc(C(=O)O)c2ccccc2c1=O)Nc1ccc(F)cc1,0.16%
18,O=C(/C=C/c1cnc2ccccc2n1)NC1CCCCCC1,-4.23%
19,NC(=NC(=O)c1ccccc1)N1CCOCC1,-2.45%
20,CCCS(=O)(=O)N1CCCC(C(=O)NCCN2CCCCC2C)C1 (stereo unspecified),20.8% (active)
21,CCc1c(C)sc(NC(=O)/C=C/c2ccc3c(c2)OCO3)c1C(=O)OC,-8.23%
22,N#C/C=C\Oc1ccc(Cl)cc1N,19.9% (active)
23,Cc1nc2cc(NC(=O)Nc3cccc(F)c3)ccc2n1C,42.2% (active)
24,Cc1ccc(NC(=O)c2csc3c2CCCC3)cc1,1.71%

row,SMILES,inhibition
1,CCOc1ccc(-n2c(SCC(N)=O)nnc2-c2ccco2)cc1,7.02%
2,CCSc1nnc(SCC(=O)NNC(=O)c2ccccc2F)s1,-3.94%
3,CC(=O)Oc1ccc2c(c1)C(=O)c1ccccc1C2=O,4.58%
4,COc1cc(/C=N/NC(=O)c2ccccc2)ccc1OS(=O)(=O)c1ccccc1,-0.09%
5,NC1=NN(c2cccc(C(=O)O)c2)C(=O)C1,3.9%
6,N#C[C@]1(S(=O)(=O)c2ccccc2)C[C@@H]2ON=C(c3cccc(Br)c3)[C@@H]2C1,0.82%
7,O=C(Nc1ccccc1)c1ccc2c(c1)OCCCO2,31.5% (active)
8,CC(C)c1ccc(NC(=O)C2CCCN(S(=O)(=O)c3cccnc3)C2)cc1 (stereo unspecified),-1.95%
9,Oc1ccc(-c2onc3ccc(Cl)cc23)cc1,-0.76%
10,O=C(CN1CCN(c2ccccn2)CC1)N1CCc2ccccc21,2.52%
11,O=[N+]([O-])c1ccc(N=Cc2c(O)ccc3ccccc23)cc1,2.1%
12,O=C(/C=C/c1cccc([N+](=O)[O-])c1)N1CCN(Cc2ccccc2)CC1,-2.98%
13,CCN(CC)CCN1C(=O)C(=O)/C(=C(/O)c2cnn(-c3ccccc3)c2C)C1c1cccs1 (stereo unspecified),33.3% (active)
14,O=c1oc(-c2ccccc2NS(=O)(=O)c2ccc(Cl)cc2)nc2ccccc12,0.82%
15,C=CCN(C(=O)Nc1ccc2c(c1)nc(C)n2C)c1ccccc1,2.61%
16,Cc1ccc(C(=O)Nc2ccc(C)c(S(=O)(=O)N(C)C)c2)s1,0.01%
17,CCCCC(=O)Nc1nc(C)c(-c2csc(Nc3ccc(Cl)cc3)n2)s1,16.9% (active)
18,CN(c1ccc2nc3ccccc3c(=O)n2n1)C1CCCCC1,85.9% (active)
19,Oc1c(C=Nc2cccc3nsnc23)ccc2ccccc12,36.7% (active)
20,CCOc1ccccc1C(=O)NCCCn1ccnc1,2.74%
21,CC(=O)c1ccc(NC(=O)Cn2c(=O)oc3ccccc32)cc1,-5.66%
22,COc1cc(C(=O)N2CCN(C)CC2)cc(OC)c1OC,-1.01%
23,COc1ccc(-n2nc(C(=O)NCC(=O)Nc3cccc(C)n3)c3ccccc3c2=O)cc1,0.84%
24,CSc1ccccc1NC(=O)c1cc(Cl)sc1Cl,2.29%

row,SMILES,inhibition
1,CC(C)c1cc(C(N)=O)c(NC(=O)c2cccc(COc3ccc(Br)cc3)c2)s1,6%
2,O=C(CSC(=S)N1CCOCC1)c1ccccc1,34.1% (active)
3,CCn1ccnc1CN(C)C(=O)c1ccc2nc(Cc3ccc(OC)cc3)oc2c1,-0.73%
4,COc1ccc(C(=O)N[C@H](C(=O)NCc2ccccc2)C(C)C)cc1,-4.29%
5,CCOC(=O)c1ccc(NC(=O)c2ccc(NC(=O)C3CCCO3)cc2)cc1 (stereo unspecified),-2.21%
6,CC(C)(C)NCc1cc(Br)ccc1OC1CCCC1,-2.93%
7,O=C(OC1CCOC1=O)c1ccc(-c2nc3ccccc3s2)s1 (stereo unspecified),35.8% (active)
8,Cc1onc(-c2ccccc2)c1C(=O)N1CCN(S(=O)(=O)c2ccccc2C(F)(F)F)CC1,-1.81%
9,CCn1cc(CN2CCC(C(=O)Nc3cccc(-c4cccc(Cl)c4)c3)CC2)cn1,7.07%
10,CCc1ccccc1NC(=O)[C@@H]1CCC(=O)N1C1OC(=O)c2c1ccc(OC)c2OC (stereo partly specified),-1.1%
11,Cc1nc2ccccc2nc(C)c1=NOCc1ccc(Cl)cc1Cl,-1.08%
12,CCOC(=O)CSc1nc(N2CCOCC2)c2c(c1C#N)CC(C(C)C)OC2 (stereo unspecified),0.22%
13,O=C(NC1CCCCCCC1)c1cccs1,-3.45%
14,Cc1nn(CC(=O)Nc2ccc(F)cc2)c(=O)c2ccccc12,31.8% (active)
15,CC(NC(=O)COc1ccccc1)C(=O)NC1=NCCS1 (stereo unspecified),-0.56%
16,COc1ccc2[nH]c(=O)c(CN(Cc3cccnc3)S(=O)(=O)c3ccccc3F)cc2c1,1.17%
17,C#CCOc1ccc(/C=C2/C(=O)ON=C2C)cc1OCC,1.13%
18,COC(=O)C1(C)CC1(c1ccccc1)c1ccccc1 (stereo unspecified),1.72%
19,CCCCNC(=O)C(=O)c1ccccc1NC(C)=O,4.09%
20,C/C(=N/NC(=O)c1ccc(Br)o1)c1ccc(C)o1,1.47%
21,Cc1ccc(C)c(NS(=O)(=O)c2c(C)[nH]c(C)c2C(=O)N2CCCCC2)c1,3.8%
22,COc1ccc(-n2c(C)cc(C(=O)CN3C(=O)NC4(CCc5ccccc54)C3=O)c2C)cc1 (stereo unspecified),2.66%
23,COc1ccc(NC(=O)/C(C#N)=C\c2cc(OC)c(OCc3ccc(C(=O)O)cc3)cc2Br)cc1,-2.4%
24,CC(C)c1nnc(NC(=O)C2CC(=O)N(CCc3ccc(F)cc3)C2)s1 (stereo unspecified),-2.78%

row,SMILES,inhibition
1,O=C(Nc1ccccc1)c1ccccc1NC(=O)C(F)(F)F,-1.41%
2,CCc1nnc(NC(=O)CCC(=O)N2CCN(c3cc(C)ccc3C)CC2)s1,-1.11%
3,COc1ccc(NC(=O)NCc2ccc3c(c2)OCO3)c(OC)c1,-7.38%
4,C=C(C)CNC(=O)c1ccc(OC2CCN(C(=O)COC)CC2)cc1,2.35%
5,CCCCCc1ccc(-c2cn(Cc3ccc4ccccc4c3)nn2)cc1,-4.93%
6,CCN(C(=O)Cc1c(C(=O)O)n(CC)c2ccccc12)c1ccccc1C,-6.6%
7,COc1cc(/C=N/NC(=O)c2ccc(N3CCCC3=O)cc2)ccc1O,-0.72%
8,Cc1sc2ncn(CC(=O)NCCCC(=O)N3CCN(c4ccccc4F)CC3)c(=O)c2c1C,-3.37%
9,Cc1cc(C)cc(C(=O)OCC(=O)NCCNC(=O)COC(=O)c2cc(C)cc(C)c2)c1,-1.1%
10,O=C(Nc1ccc(Cl)cc1)c1cccc(OC(=S)N2CCOCC2)c1,-7.8%
11,C=CCN1CCN(C(=O)CCCc2ccccc2)CC1,39.7% (active)
12,Cc1ccc(C(=O)OC(C)CN2CCOCC2)cc1 (stereo unspecified),-4.23%
13,CC1(c2ccccc2)CC(C)(C)N(C(=O)c2cc([N+](=O)[O-])cc([N+](=O)[O-])c2)c2ccccc21 (stereo unspecified),-2.72%
14,O=C(Nc1ccn(Cc2ccccc2)n1)c1n[nH]c([N+](=O)[O-])c1Cl,22.3% (active)
15,COC(=O)c1sc(NC(=O)c2csc3c2CCCC3)nc1C,35.7% (active)
16,Cc1cccc(CCNC(=O)Cn2ncc3c([nH]c4ccc(C)cc43)c2=O)c1,20.9% (active)
17,CC1CCN(CC(O)COc2ccc(C(=O)c3ccccc3)cc2)CC1 (stereo unspecified),-4.35%
18,O=C(NCCc1ccc(Cl)cc1Cl)c1cc([N+](=O)[O-])c[nH]c1=O,-4.08%
19,COc1ccc(Cc2cc(-c3ccc(F)cc3)n[nH]c2=O)cc1,-1.15%
20,O=C(CSC(=S)N1CCOCC1)c1cc(Br)cc(Br)c1O,-0.31%
21,COc1cc(OC)cc(C(=O)NCCSCc2ccc(Cl)cc2)c1,2.62%
22,CC(C)Nc1ccc(-n2nc3ccccc3[n+]2[O-])cc1,20.2% (active)
23,O=C(COc1cc2oc(=O)c3c(c2cc1Cl)CCC3)NCCCN1CCOCC1,-0.69%
24,COc1ccccc1NC(=O)CN(c1ccccc1OC)S(=O)(=O)c1ccccc1,0.43%
